Measurements published in PubChem BioAssay (NCATS).
Records with an inconclusive call do not appear. Calls of active or inactive are those of the source. Unless noted, the call rests on the fitted dose curve.

Legend:
[1] = target: Androgen receptor (Homo sapiens) (UniProt P10275); assay: qHTS assay for small molecule agonists of androgen receptor signaling (AID 588515; active means well fitted curve in the direction sought with a large enough effect in the signal ratio, with a control signal flat; the % refers to the signal ratio; further: potency means the concentration at half of the fitted maximal effect; on activation: on the % scale 0 is the no-effect control and ±100 the full control effect); settings: AR-UAS-bla HEK293, beta-lactamase ratio, agonist 16 h; activation: stronger effect = higher value
Summary of the method: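 Stimulation of an AR-responsive β-lactamase reporter in GripTite HEK293 cells was measured after 16 h compound exposure at 37 °C, via CCF4 fluorescence after 2 h RT. EC50 from Hill fits, normalized to R1881 at 30 nM.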

[2] = target: Androgen receptor (Homo sapiens) (UniProt P10275); assay: qHTS assay for small molecule antagonists of androgen receptor signaling (AID 588516; active means well fitted curve in the direction sought with a large enough effect in the signal ratio, with a control signal flat, not every such curve was filed as active; the % refers to the signal ratio; further: on the % scale 0 is the no-effect control and ±100 the full control effect)
Summary of the method: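 AR-UAS-bla-GripTite HEK 293 cells (2000/well, 5 h at 37 C) received compound titrations, then R1881 at 10 nM final; after 16 h at 37 C, CCF4 dye 2 h RT, beta-lactamase fluorescence read; IC50 from Hill fits.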

[3] = qHTS assay for small molecule antagonists of peroxisome proliferator-activated receptor delta signaling (AID 588535; active means well fitted inhibition curve with a large enough effect in the signal ratio, with a control signal flat, not every such curve was filed as active; the % refers to the signal ratio; further: potency means the concentration at half of the fitted maximal effect;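 on max response: cells co-treated with a PPAR-delta agonist as stimulator during compound exposure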); settings: HEK293T PPARd-UAS-bla, beta-lactamase FRET ratio, 18 h; 460 nm channel
Summary of the method: (§1)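 Inhibition of PPAR-delta response element-driven beta-lactamase expression is measured in HEK293T cells exposed to a compound titration series for 18 hrs at 37 C. Half-maximal inhibition comes from Hill equation fitting.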

[4] = target: Peroxisome proliferator-activated receptor delta (Homo sapiens) (UniProt Q03181); assay: as above
Summary of the method: as §1

[5] = target: Peroxisome proliferator-activated receptor gamma (Homo sapiens) (UniProt P37231); assay: qHTS assay for small molecule antagonists of peroxisome proliferator-activated receptor gamma signaling (AID 588537; active means well fitted inhibition curve with a large enough effect in the signal ratio, with a control signal flat, not every such curve was filed as active; the % refers to the signal ratio;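 further: reporter cells co-stimulated with 50 nM rosiglitazone agonist during compound treatment; % of control where 0% means no effect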)
Summary of the method: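 Compounds are tested as concentration series for inhibition of rosiglitazone-driven (50 nM) reporter expression in GeneBLAzer PPAR-gamma-UAS-bla HEK293 cells. After 16 h at 37 C, CCF4 substrate is added for 2 h at room temperature and blue/green fluorescence is measured.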

[6] = qHTS assay for small molecule activators of the p53 signaling pathway (AID 651743; active means well fitted activation curve with a large enough effect in the signal ratio, not every such curve was filed as active; the % refers to the signal ratio; further: series mostly up to about 92 µM; % of control where 0% means no effect); settings: HCT-116 p53RE-bla, beta-lactamase FRET ratio, 16 h; activation: stronger effect = higher value
Summary of the method: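 Agonist-mode quantitative HTS in HCT-116 cells carrying a p53-response-element beta-lactamase reporter; 16 h compound treatment at 37 C, then FRET substrate loading for 2 h at room temperature and fluorescence read.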

[7] = target: Bile acid receptor (Homo sapiens) (UniProt Q96RI1); assay: qHTS assay for small molecule antagonists of farnesoid X receptor signaling (AID 588526); further: potency means the concentration at half of the fitted maximal effect
Summary of the method: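 Concentration-response titrations were fitted to the Hill equation for half-maximal inhibition and maximal response, with data normalised to 50 uM chenodeoxycholic acid and DMSO control wells. Cells: FXR-UAS-bla HEK293T, dialyzed FBS.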

[8] = target: Thyroid hormone receptor beta (Homo sapiens) (UniProt P10828); assay: qHTS assay for small molecule antagonists of thyroid hormone receptor beta signaling (AID 588547; active means well fitted inhibition curve with a large enough effect in the signal ratio, with a control signal flat, not every such curve was filed as active; the % refers to the signal ratio; further: potency means the concentration at half of the fitted maximal effect;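 on activity change % (negative = inhibition): cells stimulated with 0.4 nM T3 agonist during compound exposure; series mostly up to about 77 µM; on the % scale 0 is the no-effect control and ±100 the full control effect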); settings: TR-UAS-bla HEK293, beta-lactamase ratio, antagonist mode, 18 h
Summary of the method: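 TR-UAS-bla GripTite HEK293 cells in 2% charcoal/dextran FBS medium were preincubated 4 h at 37 C, given compound (0.59 nM to 92 uM) plus 0.4 nM T3 (final) for 18 h, then CCF4 for 2 h at RT; Hill fit gave IC50.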

[9] = qHTS assay for small molecule agonists of the antioxidant response element (ARE) signaling pathway (AID 651741; active means well fitted activation curve with a large enough effect in the signal ratio; the % refers to the signal ratio; further: potency means the concentration at half of the fitted maximal effect; on activation: % of control where 0% means no effect)
Summary of the method: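 Reporter: beta-lactamase under ARE, stably in HepG2. Exposure: 16 h, 37 C, compounds delivered in DMSO by pin tool after 5 h cell preincubation. Readout: FRET substrate fluorescence after 2 h at RT.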

Peroxisome proliferator-activated receptor gamma (Homo sapiens), sequence (P37231 whole entry, looked up): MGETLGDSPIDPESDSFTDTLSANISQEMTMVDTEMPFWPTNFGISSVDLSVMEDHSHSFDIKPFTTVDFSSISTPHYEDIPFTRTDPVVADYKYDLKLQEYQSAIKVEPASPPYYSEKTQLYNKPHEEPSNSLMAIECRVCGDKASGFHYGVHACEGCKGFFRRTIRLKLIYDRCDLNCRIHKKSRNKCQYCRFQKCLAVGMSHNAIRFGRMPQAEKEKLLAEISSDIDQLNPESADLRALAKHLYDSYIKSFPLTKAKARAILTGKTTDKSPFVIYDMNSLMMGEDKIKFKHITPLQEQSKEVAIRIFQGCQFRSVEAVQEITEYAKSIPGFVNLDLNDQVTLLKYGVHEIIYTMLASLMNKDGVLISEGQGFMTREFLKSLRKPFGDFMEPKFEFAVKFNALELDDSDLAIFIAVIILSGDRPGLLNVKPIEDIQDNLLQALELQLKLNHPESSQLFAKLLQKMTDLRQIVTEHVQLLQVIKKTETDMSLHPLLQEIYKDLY
Peroxisome proliferator-activated receptor delta (Homo sapiens), sequence (Q03181 whole entry, looked up): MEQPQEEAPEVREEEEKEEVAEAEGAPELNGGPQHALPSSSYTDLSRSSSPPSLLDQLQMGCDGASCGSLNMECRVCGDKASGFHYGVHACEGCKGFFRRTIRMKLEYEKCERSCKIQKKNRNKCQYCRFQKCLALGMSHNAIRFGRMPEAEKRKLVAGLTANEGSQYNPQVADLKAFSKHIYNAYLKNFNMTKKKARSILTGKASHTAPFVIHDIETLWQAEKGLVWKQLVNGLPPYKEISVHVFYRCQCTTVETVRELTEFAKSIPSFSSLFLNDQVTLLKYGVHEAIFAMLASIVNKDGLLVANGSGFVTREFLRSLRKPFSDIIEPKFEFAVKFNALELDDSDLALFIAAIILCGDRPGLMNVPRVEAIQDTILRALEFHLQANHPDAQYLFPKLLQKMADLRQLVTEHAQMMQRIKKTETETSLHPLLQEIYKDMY
Thyroid hormone receptor beta (Homo sapiens), sequence (P10828 whole entry, looked up): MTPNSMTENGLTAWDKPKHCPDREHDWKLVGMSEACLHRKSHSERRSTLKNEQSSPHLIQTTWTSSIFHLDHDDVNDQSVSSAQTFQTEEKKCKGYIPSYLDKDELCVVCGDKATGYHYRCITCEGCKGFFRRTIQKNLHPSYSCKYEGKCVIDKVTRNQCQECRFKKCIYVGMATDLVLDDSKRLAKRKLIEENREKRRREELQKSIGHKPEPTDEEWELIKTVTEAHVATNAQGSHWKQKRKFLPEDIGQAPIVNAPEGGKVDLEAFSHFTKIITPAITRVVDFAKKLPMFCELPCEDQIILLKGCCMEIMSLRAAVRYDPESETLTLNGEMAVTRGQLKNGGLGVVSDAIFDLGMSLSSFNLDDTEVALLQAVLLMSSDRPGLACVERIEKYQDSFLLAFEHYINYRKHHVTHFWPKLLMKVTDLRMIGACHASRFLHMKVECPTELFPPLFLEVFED
Androgen receptor (Homo sapiens), sequence (P10275 whole entry, looked up): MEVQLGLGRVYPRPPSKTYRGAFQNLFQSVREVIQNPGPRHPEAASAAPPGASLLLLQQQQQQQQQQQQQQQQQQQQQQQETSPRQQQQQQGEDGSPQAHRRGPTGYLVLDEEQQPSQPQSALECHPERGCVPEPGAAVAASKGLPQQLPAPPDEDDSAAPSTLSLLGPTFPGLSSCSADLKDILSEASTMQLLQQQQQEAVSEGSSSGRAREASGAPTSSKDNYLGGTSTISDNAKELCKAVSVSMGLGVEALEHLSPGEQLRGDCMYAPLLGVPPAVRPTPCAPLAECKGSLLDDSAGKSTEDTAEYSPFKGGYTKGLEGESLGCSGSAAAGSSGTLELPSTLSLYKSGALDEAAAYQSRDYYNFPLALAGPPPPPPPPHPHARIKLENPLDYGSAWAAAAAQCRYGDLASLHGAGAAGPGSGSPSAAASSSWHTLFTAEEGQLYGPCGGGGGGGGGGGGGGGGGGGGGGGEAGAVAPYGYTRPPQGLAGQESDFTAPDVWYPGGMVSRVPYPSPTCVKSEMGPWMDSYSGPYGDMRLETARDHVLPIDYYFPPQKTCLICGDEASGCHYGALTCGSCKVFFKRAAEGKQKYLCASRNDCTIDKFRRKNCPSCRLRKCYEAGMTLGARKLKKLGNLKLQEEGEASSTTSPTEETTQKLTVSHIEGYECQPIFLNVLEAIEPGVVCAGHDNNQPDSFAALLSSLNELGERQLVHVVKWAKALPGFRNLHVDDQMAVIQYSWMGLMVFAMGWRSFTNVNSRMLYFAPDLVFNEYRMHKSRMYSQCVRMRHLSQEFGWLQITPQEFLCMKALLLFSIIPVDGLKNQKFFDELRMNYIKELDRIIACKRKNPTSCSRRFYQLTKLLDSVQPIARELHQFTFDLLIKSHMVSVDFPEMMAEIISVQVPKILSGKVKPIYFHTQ
Bile acid receptor (Homo sapiens), sequence (Q96RI1 whole entry, looked up): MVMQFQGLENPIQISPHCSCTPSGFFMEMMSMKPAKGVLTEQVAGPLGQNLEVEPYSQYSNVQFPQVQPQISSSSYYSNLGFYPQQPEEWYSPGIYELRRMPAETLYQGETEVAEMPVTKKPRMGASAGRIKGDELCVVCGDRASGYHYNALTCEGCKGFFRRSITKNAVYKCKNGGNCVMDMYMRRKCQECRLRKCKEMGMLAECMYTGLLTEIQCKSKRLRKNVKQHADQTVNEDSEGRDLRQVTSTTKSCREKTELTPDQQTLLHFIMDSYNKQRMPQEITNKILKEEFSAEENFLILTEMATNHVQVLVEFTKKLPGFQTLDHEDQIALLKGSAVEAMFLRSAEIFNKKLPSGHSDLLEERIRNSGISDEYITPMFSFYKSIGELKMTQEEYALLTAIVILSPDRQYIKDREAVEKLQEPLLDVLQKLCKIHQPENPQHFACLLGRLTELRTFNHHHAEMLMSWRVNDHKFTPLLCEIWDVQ

## CC(C)(C)C(O)/C(=C\c1ccc(Cl)cc1)n1cncn1 (configuration not stated)
[1]
  activation: -3.93% (inactive)
[2]
  outcome: inactive
[3]
  max response: -55.9%
[4]
  Potency: inactive
[5]
  Potency: inactive
[6]
  activation: -2.96% (inactive)

## CCOC(=O)C(C)Oc1ccc(Oc2cnc3cc(Cl)ccc3n2)cc1 (configuration not stated)
[7]
  Potency: inactive
[5]
  Potency: inactive

## C[C@]12CCC(=O)C=C1CC[C@@H]1[C@@H]2[C@@H](O)C[C@]2(C=O)[C@@H](C(=O)CO)CC[C@@H]12
[1]
  Potency: 15.8 µM (active)
[5]
  Potency: inactive
[8]
  activity change % (negative = inhibition): 7.91% (inactive)
[9]
  Potency: inactive
[6]
  activation: -0.611% (inactive)

## CC(C)Cc1c(C(=O)O)c(C(F)F)nc(C(F)(F)F)c1C1=NCCS1
[1]
  activation: -2.77% (inactive)
[2]
  outcome: inactive
[7]
  Potency: inactive
[3]
  max response: 45.9%
[4]
  Potency: inactive
[5]
  Potency: inactive
[8]
  activity change % (negative = inhibition): -21.3% (inactive)
[9]
  Potency: inactive
[6]
  activation: -1.35% (inactive)

## CC(=O)Nc1ccc(N=Nc2cc(C)ccc2O)cc1
[1]
  activation: -4.42% (inactive)
[2]
  outcome: inactive
[3]
  max response: 14%
[9]
  Potency: 17.2 µM (active)
[6]
  activation: -6.18% (inactive)

## c1ccc(B(c2ccccc2)c2ccccc2)cc1
[7]
  Potency: inactive
[3]
  max response: -3.44%
[4]
  Potency: inactive
[5]
  Potency: inactive
[6]
  activation: -0.854% (inactive)

## O=c1[nH]sc2ccccc12
[7]
  Potency: 44.7 µM (active)
[8]
  Potency: 15.8 µM (active)
[9]
  Potency: 27.3 µM (active)
[6]
  activation: -3.28% (inactive)

## O=C(O)C(Oc1ccc(Cl)cc1)Oc1ccc(Cl)cc1
[1]
  activation: -5.73% (inactive)
[2]
  outcome: inactive
[7]
  Potency: inactive
[3]
  max response: -2.46%
[4]
  Potency: inactive
[8]
  activity change % (negative = inhibition): -5.07% (inactive)
[9]
  Potency: inactive
[6]
  activation: 2.64% (inactive)

## OC1CCC(C2CCCCC2)CC1 (configuration not stated)
[7]
  Potency: inactive
[3]
  max response: -39.9%
[4]
  Potency: inactive
[5]
  Potency: inactive
[8]
  activity change % (negative = inhibition): 4.98% (inactive)
[9]
  Potency: inactive
[6]
  activation: 3.92% (inactive)

## COC(=O)C1CCC(C(=O)OC)CC1 (configuration not stated)
[7]
  Potency: inactive
[3]
  max response: 36.1%
[4]
  Potency: inactive
[5]
  Potency: inactive
[9]
  Potency: inactive
[6]
  activation: 8.46% (inactive)

## FC(F)(F)c1ccc(Cl)c(Cl)c1
[1]
  activation: 6.47% (inactive)
[2]
  outcome: inactive
[3]
  max response: 40.3%
[4]
  Potency: inactive
[5]
  Potency: inactive
[8]
  activity change % (negative = inhibition): 7.4% (inactive)

## CCCCC(CC)COP(=O)(O)OCC(CC)CCCC (configuration not stated)
[7]
  Potency: inactive
[3]
  max response: -17.6%
[4]
  Potency: inactive
[8]
  activity change % (negative = inhibition): -4.02% (inactive)
[9]
  Potency: 54.5 µM (active)

## O=C(O)CN(CCCN(CC(=O)O)CC(=O)O)CC(=O)O
[1]
  activation: -11.6% (inactive)
[7]
  Potency: inactive
[3]
  max response: -69.3%
[4]
  Potency: 14.1 µM (active)
